Mtb FBA inh: Mtb FBA enzyme inhibitors, primary screen, biochemical, fluorescence, strain H37Rv; inhibition, % at 1 µM; 2.3% of 360,000 active; purified M. tuberculosis FBA, fluorescence read-out; AID 588726, 2011; Fructose-bisphosphate aldolase (Mycobacterium tuberculosis (strain ATCC 25618 / H37Rv)), …; in the data active = inhibition above about 27%
Target sequence (P9WQA3 whole entry, looked up): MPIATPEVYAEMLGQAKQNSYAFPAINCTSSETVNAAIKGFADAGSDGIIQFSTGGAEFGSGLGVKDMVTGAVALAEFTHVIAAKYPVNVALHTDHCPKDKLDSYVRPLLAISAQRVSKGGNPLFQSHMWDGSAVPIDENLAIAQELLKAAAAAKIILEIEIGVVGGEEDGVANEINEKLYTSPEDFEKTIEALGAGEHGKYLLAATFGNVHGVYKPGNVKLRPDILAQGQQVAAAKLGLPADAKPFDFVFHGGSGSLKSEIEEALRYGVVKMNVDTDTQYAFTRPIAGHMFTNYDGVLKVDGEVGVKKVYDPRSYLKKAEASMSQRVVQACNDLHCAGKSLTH
RecA splice inh: Mtb RecA intein splicing inhibitors, primary screen, biochemical, fluorescence, HTS; inhibition, % (test concentration not listed); AID 2221, 2009; cell-free RecA intein splicing; 0.75% of 290,000 active; Protein RecA (Mycobacterium tuberculosis (strain ATCC 25618 / H37Rv)), P9WHJ3; in the data active = inhibition above about 30%
GDH-TPI counter: GDH-TPI coupling enzyme inhibitors, primary screen, artefact control for M. tuberculosis FBA inhibitor project, biochemical, absorbance, full deck. GDH-TPI coupled enzyme counterscreen, NADH absorbance. inhibition, % at 4.8 µM. 1.2% of 360,000 active. AID 588335, 2011
CCHFV vOTU inh: CCHFV vOTU protease inhibitors, primary screen, biochemical, Pep-AMC substrate, fluorescence | 0.55% of 370,000 active | Crimean-Congo hemorrhagic fever virus L polyprotein viral ovarian tumor (vOTU) protease … | inhibition, % at 11.5 µM | AID 651958, 2012
Hits are given with their value; n = inactive; x = no result given; + = active, no number. Rows were chosen to be rich in hits. Some 4.2% of all compounds tested hit in one or more screens of this group. Rule as the data show it, unless noted: active = inhibition above about 30%; inactive = the rest.

SMILES | Mtb FBA inh | RecA splice inh | GDH-TPI counter | CCHFV vOTU inh
COC(=O)C[C@@H]1CC[C@H]2[C@@H](COc3ccc(NC(=O)NC(C)C)cc3C(=O)N2C)O1 | x | x | x | n
CC(=O)Nc1cccc(-c2csc(C(O)c3ccc(F)c(F)c3)n2)c1 (centres undefined) | n | x | n | n
CCOC(=O)c1cnc2cc(C)ccn2c1=O | 124 | n | 31 | n
COc1ccc(S(=O)(=O)N2CCC(C(=O)Oc3cccc(C)c3)CC2)cc1OC | n | n | n | n
C=CCN1C(=O)CSc2ccc(C(=O)NCc3ccc(F)cc3)cc21 | n | n | n | n
CCn1cc(/C=C(\NC(=O)c2ccccc2Cl)C(=O)N2CCN(C)CC2)c2ccccc21 | n | n | 39 | n
CCOC(=O)N1CCN(C2=C(NS(=O)(=O)c3ccccc3)C(=O)c3ccccc3C2=O)CC1 | n | n | n | 88.8
COc1cccc(C=N[C@@H](CO)[C@@H](O)c2ccc([N+](=O)[O-])cc2)c1O | n | n | n | n
COc1cc(/C=N/NC(=S)N/N=C/c2cc(OC)c(OC)c(OC)c2)cc(OC)c1OC | n | n | 45 | n
COc1ccc(-c2nnc(SCC(=O)NC3CCCCC3)n2N)cc1 | n | x | n | n
Cc1nnc(NC(=O)C2CSC3(C)CCC(=O)N23)s1 (centres undefined) | n | n | n | n
COc1ccc2[nH]c3c(=O)n(/N=C/[C@H]4C(C)C=C(C)CC4C)c(=O)[nH]c3c2c1 (some centres undefined) | 156 | n | n | n
Oc1ccc(C=NC2CCCCC2)cc1 | n | n | 37 | n
O=C(N/N=C\c1ccc(Cl)s1)c1ccc(Cn2cccn2)o1 | n | n | 37 | n
Cc1cc(-n2c(=O)c(C#N)cc3c(=O)n4ccccc4nc32)no1 | + | n | n | n
O=C1CSc2ccc(C(=O)N3CCCC(C(=O)N4CCN(c5ccc(F)cc5)CC4)C3)cc2N1 (centres undefined) | x | x | x | n
Cc1cc(C)c(C#N)c(N2CCSCC2)n1 | n | n | n | n
Cn1nc(C(=O)N2CCN(S(=O)(=O)c3ccccc3)CC2)c2ccccc2c1=O | 107 | n | n | n
N#C/C(=C\C=C\c1ccccc1)C(=O)NCc1cccnc1 | n | n | 31.1 | n
O=c1[nH]c2ccc(Cl)cc2c(O)c1-c1ccccc1 | 34 | n | n | n
CCN(CC)CCCNc1cc(C)c(C#N)c2nc3ccccc3n12 | 116 | x | n | n
Cc1cc(NCCCN2CCOCC2)n2c(nc3ccccc32)c1C#N | + | n | n | n
O=C(c1ccoc1)N1CCN(c2cc(-c3ccco3)nc3cc(-c4ccccc4)nn23)CC1 | 112.8 | x | n | n
CC(Oc1cc2oc(=O)c3c(c2cc1Cl)CCCC3)C(=O)NCc1cccnc1 (centres undefined) | n | n | n | n
COc1cc(/C=C/C(=O)Nc2nc3ccc(S(=O)(=O)N(C)C)cc3s2)cc(OC)c1OC | n | n | 47.8 | n
SMILES | Mtb FBA inh | RecA splice inh | GDH-TPI counter | CCHFV vOTU inh
COc1cc(C2/C(=C(\O)c3ccc4c(c3)OCCO4)C(=O)C(=O)N2Cc2ccco2)cc(OC)c1OC (centres undefined) | n | n | 32 | n
CCOC(=O)c1cncc(O)c1 | n | n | n | n
CC1(C(=O)NS(=O)(=O)c2cccc(C#N)c2)CCN1C(=O)Cc1cc(F)ccc1F (centres undefined) | n | x | n | n
CC(Cc1ccccc1)NC(=O)CCCN1C(=O)c2ccccc2C1=O (centres undefined) | n | n | n | n
O=C(O)c1ccc(/C=C/c2nc3ccccc3c(=O)n2-c2ccc(Br)cc2)cc1 | n | n | 39 | n
CC(=O)NC(Cc1ccccc1)P(=O)(O)O (centres undefined) | x | x | x | n
Clc1ccccc1-c1ccc(/C=N/n2cnnc2)o1 | n | n | 55 | n
COc1ccccc1CN(C)C(=O)C1CCCN(c2nc3ccccc3o2)C1 (centres undefined) | x | x | x | n
Brc1ccc(-c2cn3cccnc3n2)cc1 | 139 | x | n | n
CC(C)(CNC(=O)Cc1ccc(Br)cc1)N1CCOCC1 | n | n | n | n
Cc1ccc(OCC(=O)N/N=C/C=C/c2ccco2)cc1C | n | n | 37 | n
CC(=O)OCCCNc1cc(Sc2ccc(Cl)cc2)c2nonc2c1[N+](=O)[O-] | n | n | n | n
COc1ccc(/C(O)=C2\C(=O)C(=O)N(Cc3ccco3)C2c2cc(OC)ccc2OC)cc1 (centres undefined) | n | n | 40 | n
FC(F)(F)c1cccc(NC2=NCCCS2)c1 | n | n | n | n
O=C(CN1C(=O)NC2(CCCC2)C1=O)OCCOc1ccccc1Cl | n | n | n | n
CCCc1nc2ccccc2c(=O)n1CC(=O)c1ccc(F)cc1 | n | n | n | n
COc1cc(/C=N/NC(=O)c2sc(N)c(C#N)c2C)cc(Br)c1O | n | n | 38.2 | n
O=C(O)c1cccc(-n2c(/C=C/c3ccccc3)nc3ccccc3c2=O)c1 | n | n | 32 | n
CCOc1ccccc1N1CCN(C(=O)c2cc(S(=O)(=O)N(C)C)ccc2N2CCCC2)CC1 | n | x | n | n
O=c1[nH]c2ccccc2nc1-c1ccc(Cl)cc1 | n | n | 38 | n
Cc1c(CC(=O)NCCCC(=O)O)c(=O)oc2cc3oc4c(c3cc12)CCCC4 | n | n | n | n
N=c1c(C(=O)NCCc2ccccc2)cc2c(=O)n3ccccc3nc2n1CCCN1CCOCC1 | 145 | x | n | n
COc1ccc(/C=N/NC(=O)c2[nH]c(C)c(C(=O)N/N=C/c3ccc(OC)cc3)c2C)cc1 | n | n | 100 | n
COc1ccc(OC)c(/C=N/NC(=O)Cn2ccnc2C)c1 | 165 | n | n | n
CCS(=O)(=O)C1=NN2C(=N)/C(=C\c3ccc(OC(=O)c4ccco4)cc3)C(=O)N=C2S1 | n | 33 | n | n
SMILES | Mtb FBA inh | RecA splice inh | GDH-TPI counter | CCHFV vOTU inh
C[C@H](NS(=O)(=O)c1ccc(F)cc1)C(=O)OCC(=O)c1c(N)n(C)c(=O)n(C)c1=O | n | x | n | n
CCN(CC)S(=O)(=O)c1ccc(N2CCCC2)c(NC(=O)CN2C(=O)NC3(CCCC3)C2=O)c1 | n | n | n | n
CC1(C(=O)NCc2ccccc2)Cc2c(-c3ccc(C(N)=O)cc3)ccnc2O1 (centres undefined) | n | x | n | n
Cc1cc(C=C2C(=O)NC(=O)NC2=O)c(C)n1-c1ccc2c(c1)OCO2 | n | n | n | n
O=C(N/N=C/c1ccccn1)c1sc2ccccc2c1Cl | n | n | 35.2 | n
COc1cc(/C=N/NC(=O)C(Cc2c[nH]c3ccccc23)NC(=O)OCC(C)C)cc([N+](=O)[O-])c1O (centres undefined) | n | n | 33 | n
O=C1c2ccccc2C(=O)c2cc(S(=O)(=O)Nc3ccccc3)ccc21 | n | 32.4 | n | n
CCN(CC)Cc1c(C(=O)N/N=C(\C)c2ccncc2)nnn1-c1nonc1N | n | n | n | n
O=c1c2ccccc2nc2n1CCCCC2 | n | n | n | n
Cc1c(/C=N/Nc2ccc(C(=O)O)cc2)c2ccccc2n1C | n | n | 40.5 | n

High-throughput results deposited in PubChem by several laboratories.
